Reference: publication PMC12529666, “Dysregulation of AGO2-miRNA dynamics underlies the AGO2-associated Lessel–Kreienkamp syndrome”

B1: GTATTTCA (ssRNA)
RNA 1: GAGUUCUACAGUCCGACGAUCCCAACGUAUUUCACACCUGGAAUUCUCGGGUGCCAA
RNA 2: UGGAGUGUGACAAUGGUGUUUG
DNA 1: GATCGTCGGACTGTAGAACTC
DNA 2: TTGGCACCCGAGAATTCCA
modifications: constant regions annealed to DNA blockers; guide miR-122 5' phosphate
B2: ACATCCCG (ssRNA)
RNA 1: GAGUUCUACAGUCCGACGAUCCCAACACAUCCCGCACCUGGAAUUCUCGGGUGCCAA
RNA 2: UGGAGUGUGACAAUGGUGUUUG
DNA 1: GATCGTCGGACTGTAGAACTC
DNA 2: TTGGCACCCGAGAATTCCA
modifications: constant regions annealed to DNA blockers; guide miR-122 5' phosphate
B3: ACGCTCCG (ssRNA)
RNA 1: GAGUUCUACAGUCCGACGAUCCCAACACGCUCCGCACCUGGAAUUCUCGGGUGCCAA
RNA 2: UGGAGUGUGACAAUGGUGUUUG
DNA 1: GATCGTCGGACTGTAGAACTC
DNA 2: TTGGCACCCGAGAATTCCA
modifications: constant regions annealed to DNA blockers; guide miR-122 5' phosphate
B4: ACGTTTCA (ssRNA)
RNA 1: GAGUUCUACAGUCCGACGAUCCCAACACGUUUCACACCUGGAAUUCUCGGGUGCCAA
RNA 2: UGGAGUGUGACAAUGGUGUUUG
DNA 1: GATCGTCGGACTGTAGAACTC
DNA 2: TTGGCACCCGAGAATTCCA
modifications: constant regions annealed to DNA blockers; guide miR-122 5' phosphate
B5: ATATTTTA (ssRNA)
RNA 1: GAGUUCUACAGUCCGACGAUCCCAACAUAUUUUACACCUGGAAUUCUCGGGUGCCAA
RNA 2: UGGAGUGUGACAAUGGUGUUUG
DNA 1: GATCGTCGGACTGTAGAACTC
DNA 2: TTGGCACCCGAGAATTCCA
modifications: constant regions annealed to DNA blockers; guide miR-122 5' phosphate
B6: GTATCTCA (ssRNA)
RNA 1: GAGUUCUACAGUCCGACGAUCCCAACGUAUCUCACACCUGGAAUUCUCGGGUGCCAA
RNA 2: UGGAGUGUGACAAUGGUGUUUG
DNA 1: GATCGTCGGACTGTAGAACTC
DNA 2: TTGGCACCCGAGAATTCCA
modifications: constant regions annealed to DNA blockers; guide miR-122 5' phosphate
B7: ATGCCTCA (ssRNA)
RNA 1: GAGUUCUACAGUCCGACGAUCCCAACAUGCCUCACACCUGGAAUUCUCGGGUGCCAA
RNA 2: UGGAGUGUGACAAUGGUGUUUG
DNA 1: GATCGTCGGACTGTAGAACTC
DNA 2: TTGGCACCCGAGAATTCCA
modifications: constant regions annealed to DNA blockers; guide miR-122 5' phosphate
B8: ATGTTTCA (ssRNA)
RNA 1: GAGUUCUACAGUCCGACGAUCCCAACAUGUUUCACACCUGGAAUUCUCGGGUGCCAA
RNA 2: UGGAGUGUGACAAUGGUGUUUG
DNA 1: GATCGTCGGACTGTAGAACTC
DNA 2: TTGGCACCCGAGAATTCCA
modifications: constant regions annealed to DNA blockers; guide miR-122 5' phosphate
B9: ACATCCTG (ssRNA)
RNA 1: GAGUUCUACAGUCCGACGAUCCCAACACAUCCUGCACCUGGAAUUCUCGGGUGCCAA
RNA 2: UGGAGUGUGACAAUGGUGUUUG
DNA 1: GATCGTCGGACTGTAGAACTC
DNA 2: TTGGCACCCGAGAATTCCA
modifications: constant regions annealed to DNA blockers; guide miR-122 5' phosphate
B10: ACGCCCCA (ssRNA)
RNA 1: GAGUUCUACAGUCCGACGAUCCCAACACGCCCCACACCUGGAAUUCUCGGGUGCCAA
RNA 2: UGGAGUGUGACAAUGGUGUUUG
DNA 1: GATCGTCGGACTGTAGAACTC
DNA 2: TTGGCACCCGAGAATTCCA
modifications: constant regions annealed to DNA blockers; guide miR-122 5' phosphate

What follows are binders tested against AGO2 WT (phosphosite mutant background) (Homo sapiens, UniProt Q9UKV8 1-859, S387D;S824A;S828D;S831D;S834A) (assay: RNA Bind-n-Seq (nitrocellulose filter binding and sequencing); miR-122 guide loaded in AGO2; 60 min incubation; 30 mM Tris pH 8.0, 100 mM potassium acetate, 2 mM magnesium acetate, 0.5 mM TCEP, 0.005% NP-40, 0.01 mg/ml yeast tRNA; 3 nM AGO2-miR-122, 100 nM RNA library; 60; high values mean tight binding). Settings: protein: recombinant; tags: His6 (N-terminal, pFastBac HTA).
Sequence of AGO2 WT (phosphosite mutant background) (Q9UKV8 whole entry S387D/S824A/S828D/S831D/S834A): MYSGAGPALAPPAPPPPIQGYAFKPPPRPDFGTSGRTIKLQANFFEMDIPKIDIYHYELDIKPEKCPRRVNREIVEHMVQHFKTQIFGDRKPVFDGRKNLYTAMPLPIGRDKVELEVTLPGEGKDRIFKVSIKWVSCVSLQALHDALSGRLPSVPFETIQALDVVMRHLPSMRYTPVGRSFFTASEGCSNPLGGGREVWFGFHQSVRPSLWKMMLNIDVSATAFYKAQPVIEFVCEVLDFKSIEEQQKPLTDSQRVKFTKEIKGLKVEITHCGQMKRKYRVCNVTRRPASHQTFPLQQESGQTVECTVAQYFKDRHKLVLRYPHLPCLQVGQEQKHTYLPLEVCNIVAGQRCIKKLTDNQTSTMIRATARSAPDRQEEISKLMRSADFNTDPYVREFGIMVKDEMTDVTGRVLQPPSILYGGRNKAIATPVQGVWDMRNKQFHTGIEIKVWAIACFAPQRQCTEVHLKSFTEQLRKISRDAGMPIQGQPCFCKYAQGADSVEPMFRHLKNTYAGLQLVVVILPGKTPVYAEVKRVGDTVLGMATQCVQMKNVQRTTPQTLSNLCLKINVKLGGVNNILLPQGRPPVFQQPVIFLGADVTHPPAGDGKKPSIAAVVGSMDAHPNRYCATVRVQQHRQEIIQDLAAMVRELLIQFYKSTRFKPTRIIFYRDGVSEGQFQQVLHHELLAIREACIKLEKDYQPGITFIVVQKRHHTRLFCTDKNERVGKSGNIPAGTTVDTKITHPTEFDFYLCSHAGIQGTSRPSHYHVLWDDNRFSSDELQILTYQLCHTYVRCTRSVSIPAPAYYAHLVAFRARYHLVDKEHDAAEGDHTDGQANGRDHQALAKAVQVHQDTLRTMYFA
Outline: (§1)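 Fold enrichment is each target's read fraction divided by its read fraction in the input library. Sf9 insect cells expressed His-tagged AGO2 from baculovirus; the protein was loaded with a synthetic guide RNA and purified by Ni-NTA and a biotinylated capture oligo. The bound RNA was extracted, reverse-transcribed, barcode-amplified and sequenced on Illumina.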
With B1 the binding signal was 0.136 fold enrichment over input.
For B2, the binding signal was 0.128 fold enrichment over input.
With B3 the binding signal was 3.15 fold enrichment over input.
For B4, the binding signal was 0.146 fold enrichment over input.
For B5, the binding signal was 0.127 fold enrichment over input.
B6 was tested, and the binding signal was 0.141 fold enrichment over input.
With B7 the binding signal was 0.127 fold enrichment over input.
For B8, the binding signal was 0.125 fold enrichment over input.
With B9 the binding signal was 0.144 fold enrichment over input.
For B10, the binding signal was 0.123 fold enrichment over input.

What follows are binders tested against AGO2 L192P (Homo sapiens, UniProt Q9UKV8 1-859, L192P;S387D;S824A;S828D;S831D;S834A) in the same assay as above. Settings: protein: recombinant; tags: His6 (N-terminal, pFastBac HTA).
Sequence of AGO2 L192P (Q9UKV8 whole entry L192P/S387D/S824A/S828D/S831D/S834A): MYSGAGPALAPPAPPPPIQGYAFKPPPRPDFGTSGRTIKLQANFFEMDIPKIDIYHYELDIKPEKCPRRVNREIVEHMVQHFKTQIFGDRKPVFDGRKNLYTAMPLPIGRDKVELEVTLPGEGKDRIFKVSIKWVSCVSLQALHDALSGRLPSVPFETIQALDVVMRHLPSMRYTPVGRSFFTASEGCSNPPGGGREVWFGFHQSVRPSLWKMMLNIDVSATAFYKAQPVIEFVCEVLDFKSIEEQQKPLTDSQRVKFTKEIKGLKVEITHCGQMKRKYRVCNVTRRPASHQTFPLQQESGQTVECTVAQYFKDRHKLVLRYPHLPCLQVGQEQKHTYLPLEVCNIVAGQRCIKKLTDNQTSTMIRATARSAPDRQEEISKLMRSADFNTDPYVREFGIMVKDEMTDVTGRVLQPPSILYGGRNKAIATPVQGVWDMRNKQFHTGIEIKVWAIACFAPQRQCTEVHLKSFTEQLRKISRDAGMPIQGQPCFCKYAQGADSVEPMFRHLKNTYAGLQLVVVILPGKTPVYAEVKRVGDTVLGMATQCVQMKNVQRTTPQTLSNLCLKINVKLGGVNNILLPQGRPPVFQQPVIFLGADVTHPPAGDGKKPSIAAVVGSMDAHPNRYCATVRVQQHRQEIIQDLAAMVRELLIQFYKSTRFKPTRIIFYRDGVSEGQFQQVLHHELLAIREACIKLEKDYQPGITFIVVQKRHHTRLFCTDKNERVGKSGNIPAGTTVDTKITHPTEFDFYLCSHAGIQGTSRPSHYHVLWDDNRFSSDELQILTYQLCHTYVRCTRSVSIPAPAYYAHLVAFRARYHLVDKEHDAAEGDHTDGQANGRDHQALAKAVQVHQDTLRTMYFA
Outline: as §1
In the case of B1, the binding signal is reported as 0.545 fold enrichment over input.
For B2, the binding signal was 0.38 fold enrichment over input.
For B3, the binding signal was 10.8 fold enrichment over input.
In the case of B4, the binding signal is reported as 0.656 fold enrichment over input.
For B5, the binding signal was 0.509 fold enrichment over input.
For B6, the binding signal was 0.597 fold enrichment over input.
For B7, the binding signal was 0.547 fold enrichment over input.
With B8 the binding signal was 0.54 fold enrichment over input.
With B9 the binding signal was 0.376 fold enrichment over input.
B10 was tested, and the binding signal was 0.538 fold enrichment over input.

Each binder was assayed against AGO2 A367P (Homo sapiens, UniProt Q9UKV8 1-859, A367P;S387D;S824A;S828D;S831D;S834A) in the same assay as above. Settings: protein: recombinant; tags: His6 (N-terminal, pFastBac HTA).
Sequence of AGO2 A367P (Q9UKV8 whole entry A367P/S387D/S824A/S828D/S831D/S834A): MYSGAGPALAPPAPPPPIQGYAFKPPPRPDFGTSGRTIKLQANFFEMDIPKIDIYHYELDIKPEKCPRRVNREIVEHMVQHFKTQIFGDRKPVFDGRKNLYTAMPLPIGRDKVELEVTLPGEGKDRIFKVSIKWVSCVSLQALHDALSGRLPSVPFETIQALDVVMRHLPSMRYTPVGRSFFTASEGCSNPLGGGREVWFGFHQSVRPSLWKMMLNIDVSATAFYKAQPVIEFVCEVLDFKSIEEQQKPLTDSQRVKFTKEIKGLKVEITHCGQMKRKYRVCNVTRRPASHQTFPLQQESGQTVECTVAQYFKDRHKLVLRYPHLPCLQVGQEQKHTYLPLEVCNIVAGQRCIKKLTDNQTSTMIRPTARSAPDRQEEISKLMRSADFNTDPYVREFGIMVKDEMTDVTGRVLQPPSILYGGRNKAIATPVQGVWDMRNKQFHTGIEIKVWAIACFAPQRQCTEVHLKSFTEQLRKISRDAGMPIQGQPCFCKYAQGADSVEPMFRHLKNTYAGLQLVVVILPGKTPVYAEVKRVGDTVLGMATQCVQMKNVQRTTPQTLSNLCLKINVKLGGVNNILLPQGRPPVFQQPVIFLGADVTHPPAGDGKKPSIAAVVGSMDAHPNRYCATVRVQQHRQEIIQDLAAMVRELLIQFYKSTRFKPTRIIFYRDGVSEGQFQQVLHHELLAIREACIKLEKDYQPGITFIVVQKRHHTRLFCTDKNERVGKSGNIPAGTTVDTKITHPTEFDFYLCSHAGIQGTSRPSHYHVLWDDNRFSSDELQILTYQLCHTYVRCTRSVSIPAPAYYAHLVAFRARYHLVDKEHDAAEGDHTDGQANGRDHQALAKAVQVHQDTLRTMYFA
Outline: as §1
In the case of B1, the binding signal is reported as 0.337 fold enrichment over input.
With B2 the binding signal was 0.158 fold enrichment over input.
With B3 the binding signal was 14 fold enrichment over input.
For B4, the binding signal was 0.363 fold enrichment over input.
For B5, the binding signal was 0.189 fold enrichment over input.
For B6, the binding signal was 0.455 fold enrichment over input.
In the case of B7, the binding signal is reported as 0.307 fold enrichment over input.
For B8, the binding signal was 0.311 fold enrichment over input.
For B9, the binding signal was 0.171 fold enrichment over input.
For B10, the binding signal was 0.215 fold enrichment over input.

The binders below were run against AGO2 T357M (Homo sapiens, UniProt Q9UKV8 1-859, T357M;S387D;S824A;S828D;S831D;S834A) in the same assay as above. Settings: protein: recombinant; tags: His6 (N-terminal, pFastBac HTA).
Sequence of AGO2 T357M (Q9UKV8 whole entry T357M/S387D/S824A/S828D/S831D/S834A): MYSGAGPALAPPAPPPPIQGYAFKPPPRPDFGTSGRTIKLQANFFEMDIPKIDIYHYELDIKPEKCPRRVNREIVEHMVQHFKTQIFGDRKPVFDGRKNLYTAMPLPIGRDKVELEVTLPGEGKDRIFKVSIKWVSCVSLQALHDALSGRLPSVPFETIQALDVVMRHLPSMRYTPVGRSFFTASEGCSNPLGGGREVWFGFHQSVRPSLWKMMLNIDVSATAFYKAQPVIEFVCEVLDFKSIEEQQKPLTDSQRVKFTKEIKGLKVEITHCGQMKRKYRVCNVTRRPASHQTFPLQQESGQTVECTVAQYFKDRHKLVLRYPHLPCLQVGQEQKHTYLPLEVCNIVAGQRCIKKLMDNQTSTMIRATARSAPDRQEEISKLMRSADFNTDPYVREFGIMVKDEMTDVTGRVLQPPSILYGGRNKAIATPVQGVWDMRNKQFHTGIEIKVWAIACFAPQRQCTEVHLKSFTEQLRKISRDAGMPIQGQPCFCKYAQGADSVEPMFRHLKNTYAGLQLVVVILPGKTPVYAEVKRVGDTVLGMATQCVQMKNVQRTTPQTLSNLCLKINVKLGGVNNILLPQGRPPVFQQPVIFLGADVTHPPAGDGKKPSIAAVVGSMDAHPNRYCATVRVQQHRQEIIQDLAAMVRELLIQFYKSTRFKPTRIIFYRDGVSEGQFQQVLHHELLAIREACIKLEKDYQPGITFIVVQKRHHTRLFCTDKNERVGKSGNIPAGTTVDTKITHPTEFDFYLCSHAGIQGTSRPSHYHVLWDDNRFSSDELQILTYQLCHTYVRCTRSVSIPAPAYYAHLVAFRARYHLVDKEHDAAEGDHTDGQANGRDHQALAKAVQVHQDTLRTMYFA
Outline: as §1
With B1 the binding signal was 0.647 fold enrichment over input.
In the case of B2, the binding signal is reported as 0.471 fold enrichment over input.
With B3 the binding signal was 1.98 fold enrichment over input.
In the case of B4, the binding signal is reported as 0.572 fold enrichment over input.
In the case of B5, the binding signal is reported as 0.697 fold enrichment over input.
With B6 the binding signal was 0.579 fold enrichment over input.
B7 was tested, and the binding signal was 0.637 fold enrichment over input.
In the case of B8, the binding signal is reported as 0.58 fold enrichment over input.
With B9 the binding signal was 0.475 fold enrichment over input.
B10 was tested, and the binding signal was 0.719 fold enrichment over input.

The binders below were run against AGO2 F182del (Homo sapiens, UniProt Q9UKV8 1-859, S387D;S824A;S828D;S831D;S834A;del182-182) in the same assay as above. Settings: protein: recombinant; tags: His6 (N-terminal, pFastBac HTA).
Sequence of AGO2 F182del (Q9UKV8 other isoform, or with tags, fused parts or gaps S387D;S824A;S828D;S831D;S834A;del182-182): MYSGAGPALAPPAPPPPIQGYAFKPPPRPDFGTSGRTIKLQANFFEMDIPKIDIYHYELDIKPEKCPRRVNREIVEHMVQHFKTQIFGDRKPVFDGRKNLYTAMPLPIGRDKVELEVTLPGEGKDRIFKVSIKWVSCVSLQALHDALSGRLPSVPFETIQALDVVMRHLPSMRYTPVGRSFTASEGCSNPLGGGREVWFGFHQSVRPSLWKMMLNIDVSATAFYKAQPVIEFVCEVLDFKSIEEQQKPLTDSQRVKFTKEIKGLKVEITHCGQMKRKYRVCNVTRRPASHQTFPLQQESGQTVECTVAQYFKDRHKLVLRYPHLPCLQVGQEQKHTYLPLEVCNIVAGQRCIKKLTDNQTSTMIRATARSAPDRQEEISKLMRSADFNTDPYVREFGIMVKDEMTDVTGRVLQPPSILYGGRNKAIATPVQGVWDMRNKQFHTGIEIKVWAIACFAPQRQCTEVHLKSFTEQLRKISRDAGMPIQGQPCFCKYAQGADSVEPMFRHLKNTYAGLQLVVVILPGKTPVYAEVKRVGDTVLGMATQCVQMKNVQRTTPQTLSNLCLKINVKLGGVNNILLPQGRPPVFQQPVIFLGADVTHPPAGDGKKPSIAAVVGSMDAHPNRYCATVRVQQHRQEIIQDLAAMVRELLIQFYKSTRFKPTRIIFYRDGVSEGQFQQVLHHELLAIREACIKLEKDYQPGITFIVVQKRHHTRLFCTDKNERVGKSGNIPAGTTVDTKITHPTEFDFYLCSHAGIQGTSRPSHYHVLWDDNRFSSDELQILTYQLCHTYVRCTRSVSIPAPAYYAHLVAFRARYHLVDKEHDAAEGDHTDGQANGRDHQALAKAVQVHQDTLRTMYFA
Outline: as §1
In the case of B1, the binding signal is reported as 0.805 fold enrichment over input.
B2 was tested, and the binding signal was 0.144 fold enrichment over input.
In the case of B3, the binding signal is reported as 15.2 fold enrichment over input.
For B4, the binding signal was 1.44 fold enrichment over input.
In the case of B6, the binding signal is reported as 1.35 fold enrichment over input.
B7 was tested, and the binding signal was 0.9 fold enrichment over input.
With B8 the binding signal was 0.814 fold enrichment over input.
In the case of B9, the binding signal is reported as 0.153 fold enrichment over input.
B10 was tested, and the binding signal was 0.236 fold enrichment over input.
